In all, about 110,000 compounds were measured (“z-score”: median about -0.1, highest 2% from about 2 on). This excerpt belongs to a sample that is enriched for the highest values. The source made the active and inactive calls.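 The calls were made as follows: active = z-score in the third read window above 3 or below -3; inactive = the rest.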
Each compound was assayed against Metabotropic glutamate receptor 8 (Rattus norvegicus) (UniProt P70579) (assay: mGluR8 Gi/Go-coupled signaling modulation – cell-based, rat, thallium flux, HTS, primary screen (AID 488969)). Settings: HEK293 rat mGluR8, GIRK (G protein-gated inwardly rectifying potassium channel) thallium flux, FluoZin2; at 10 µM; stronger effect = higher value; submaximal glutamate (EC20) added with thallium.
Sequence of Metabotropic glutamate receptor 8 (Rattus norvegicus) (P70579 whole entry, looked up): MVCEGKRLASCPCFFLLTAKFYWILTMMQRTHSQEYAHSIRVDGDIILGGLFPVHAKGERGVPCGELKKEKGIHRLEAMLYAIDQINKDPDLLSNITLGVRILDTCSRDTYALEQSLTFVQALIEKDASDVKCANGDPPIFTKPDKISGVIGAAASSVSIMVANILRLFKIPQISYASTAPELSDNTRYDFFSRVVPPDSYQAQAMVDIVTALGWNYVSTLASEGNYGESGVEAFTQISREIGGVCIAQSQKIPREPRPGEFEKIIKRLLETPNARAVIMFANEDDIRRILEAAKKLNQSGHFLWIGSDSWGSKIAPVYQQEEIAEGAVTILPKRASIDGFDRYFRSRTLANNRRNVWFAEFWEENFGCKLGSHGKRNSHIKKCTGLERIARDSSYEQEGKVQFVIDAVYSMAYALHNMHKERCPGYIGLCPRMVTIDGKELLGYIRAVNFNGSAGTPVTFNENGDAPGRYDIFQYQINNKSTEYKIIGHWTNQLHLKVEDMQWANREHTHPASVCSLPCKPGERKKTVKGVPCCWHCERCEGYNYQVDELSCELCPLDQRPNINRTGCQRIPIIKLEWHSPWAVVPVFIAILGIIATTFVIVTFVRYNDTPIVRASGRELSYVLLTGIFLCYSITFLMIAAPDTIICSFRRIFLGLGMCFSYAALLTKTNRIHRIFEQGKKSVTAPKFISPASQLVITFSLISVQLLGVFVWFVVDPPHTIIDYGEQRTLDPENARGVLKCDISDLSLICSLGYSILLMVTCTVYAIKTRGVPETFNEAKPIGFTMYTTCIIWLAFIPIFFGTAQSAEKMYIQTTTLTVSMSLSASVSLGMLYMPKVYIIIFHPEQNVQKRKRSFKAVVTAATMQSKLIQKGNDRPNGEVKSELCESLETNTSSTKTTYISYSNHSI
For `Cc1[nH]n(-c2ccccc2)c(=O)c1/C=N/O`, the z-score was -0.187. In the case of `O=C(NC1CCCc2ccccc21)c1cccc(S(=O)(=O)N2CCN(c3ccccc3)CC2)c1` (centres undefined), the z-score is reported as 2.28. Work on `COc1ccc(NC(=O)C(=O)N/N=C/c2cc(C)n(-c3cccc(Cl)c3Cl)c2C)c(OC)c1` yielded a z-score of -0.134. `Cc1ccc(C(=O)NC(=S)Nc2ccccc2C(F)(F)F)cc1C` was tested, and the z-score was 5.48 (active). In the case of `CC(C)(C)c1[nH]nc2c1C(c1ccccc1OC(=O)N1CCOCC1)C(C#N)=C(N)O2` (centres undefined), the z-score is reported as -2.43. `NNC(=O)C=C1CCN(c2ncc(C(F)(F)F)cc2Cl)CC1` was tested, and the z-score was 0.00385. Compound `O=C(c1ccccc1)N1CCc2ccccc21` has a z-score of 0.518. `CCOC(=O)c1ccc(Nc2ncnc3nc[nH]c23)cc1` was tested, and the z-score was -0.0179. Work on `O=C(CCCOc1ccc(Cl)cc1Cl)Nc1cccnc1` yielded a z-score of -0.0915. Work on `CN(C)/C=C1\C(=O)Nc2ccccc21` yielded a z-score of -0.00898. Work on `FC(F)(F)c1ccc(Cl)c(NC(=S)N/N=C/c2ccccc2C(F)(F)F)c1` yielded a z-score of 1.14. In the case of `CCc1cccc2c(C(=O)COC(=O)c3ccc(O)cc3)c[nH]c12`, the z-score is reported as -0.12. `CCN(CC)S(=O)(=O)c1cccc(C(=O)NC(C(=O)NC2=NCCS2)C(C)C)c1` (centres undefined) gave a z-score of 0.126. `CC1Cc2ccccc2N1C(=O)CSc1ccccc1` (centres undefined) was tested, and the z-score was -0.501. Work on `CC1=C/C(=N\NC(=O)c2ccccc2)CC1` yielded a z-score of -0.0871. Work on `Cc1cccc(-c2nc(=S)c3c(n2Cc2ccco2)CCCC3)c1` yielded a z-score of 0.581. `CCNC(=S)Nc1cc(Cl)ccc1Oc1ccccc1` gave a z-score of 0.269. `CSc1ccn(CCC(=O)O)c(=O)n1` showed a z-score of -0.489. Compound `CN(C)c1ccc(C2C3C(=O)NC(=O)C3ON2c2ccc(Cl)cc2)cc1` (centres undefined) has a z-score of 2.58. Compound `Cc1cccc(OCCn2c(S(=O)(=O)O)nc3ccccc32)c1` has a z-score of 0.0442. In the case of `Cc1csc(N(C(=O)c2cccc(S(=O)(=O)N3CCCC3)c2)c2ccccc2)n1`, the z-score is reported as -0.475. `O=C(Cc1ccccc1)NC(=S)Nc1cccc(C(F)(F)F)c1` was tested, and the z-score was 4.01 (active). Work on `Cc1ccc(C2C(/C=C3/SC(=S)NC3=O)=C(c3cccs3)Oc3ccccc32)cc1` (centres undefined) yielded a z-score of 2.55. For `CCCCn1c(SCC(=O)Nc2ccccc2C(F)(F)F)nc2ccsc2c1=O`, the z-score was 0.00651. Compound `CSc1ccc(/C=c2\s/c(=C\C(=O)C(C)(C)C)n(CC(=O)NCCC3=CCCCC3)c2=O)cc1` has a z-score of -0.0802. Work on `NC(=O)COC(=O)c1cc(S(=O)(=O)N2CCOCC2)ccc1N1CCCCC1` yielded a z-score of -0.0501. With `O=C(O)C1CCCCC1C(=O)Nc1ccccc1Cl` (centres undefined) the z-score was -0.189. Work on `COc1ccc(S(=O)(=O)N(Cc2nc3ccccc3c(=O)[nH]2)C2CCCC2)cc1` yielded a z-score of 2.49. `CC(=O)Nc1cc(C(F)(F)F)ccc1Oc1cccc(Br)c1` was tested, and the z-score was -0.653. Compound `COc1ccc(CC(=O)NNC(=O)CSc2nnc(Cc3ccc(OC)cc3)n2-c2ccccc2)cc1` has a z-score of -0.277. In the case of `N=c1n(Cc2ccccc2)c2ccccc2n1CC(O)c1ccco1` (centres undefined), the z-score is reported as 0.39. In the case of `Cc1ccc(CN(Cc2ccco2)S(=O)(=O)c2ccc(S(=O)(=O)NCC3CCCO3)cc2)cc1` (centres undefined), the z-score is reported as -0.00067. For `CCC1CCCCN1C(=S)NC(=O)c1ccc([N+](=O)[O-])cc1` (centres undefined), the z-score was 9.16 (active). `CCn1c(SCc2cccc(C)c2)nnc1-c1ccccc1` gave a z-score of -0.431. In the case of `CN(C(=O)c1ccc2c(c1)C(=O)N(CCC1=CCCCC1)C2=O)C1CCCCC1`, the z-score is reported as 0.422. `Cc1ccc(C(=O)NC(=S)NNC(=O)c2ccccc2[N+](=O)[O-])cc1` gave a z-score of 0.414. Compound `O=C(Nc1cccc(Cl)c1)N(Cc1nc2ccccc2c(=O)[nH]1)C1CCCC1` has a z-score of -0.529. With `Cc1ccc(-n2[nH]c(C)c(/C=N/n3c(C)nc4ccccc4c3=O)c2=O)cc1` the z-score was 0.177. For `Cc1[nH]c2ccccc2c1CN1CCc2ccccc2C1`, the z-score was 3.72 (active). Compound `CC(C)n1c(N2CCN(CC(=O)NCc3cccs3)CC2)nc2ccccc21` has a z-score of -0.0505. `Cn1c(C(=O)NCc2ccccn2)cc2c(=O)n(C)c3ccccc3c21` gave a z-score of 0.138. `CCOC(=O)C1=C(CNCc2ccccc2Cl)NC(=O)NC1c1ccc2c(c1)OCO2` (centres undefined) showed a z-score of 0.278. In the case of `O=C(NC(=S)Nc1ccccc1N1CCCCC1)c1ccco1`, the z-score is reported as 5.87 (active). In the case of `Cc1cccc(N=C2NC(=O)/C(=C/C=C/c3ccco3)S2)c1`, the z-score is reported as 0.7. `COC(=O)c1cc(=O)nc2sccn12` was tested, and the z-score was -0.417. Work on `CCOC(=O)c1cc(-c2ccc(OC)cc2)nc2c1c(C)nn2CCC#N` yielded a z-score of -0.93. Compound `Cc1ccc2c(c1)N(CC(=O)NCc1ccco1)C(=O)CO2` has a z-score of -0.265. `FC(F)(F)c1ccccc1NC(=S)N1CCN(c2ncccn2)CC1` was tested, and the z-score was -0.0651. In the case of `CCOC(=O)c1sc(NC(=S)NC(=O)c2ccccc2)c(C(=O)OCC)c1C`, the z-score is reported as 0.582. `CCC(=O)Nc1cc2nn(-c3ccccc3)nc2cc1Cl` gave a z-score of 0.0874. Compound `CCCCNC(=O)/C(C#N)=C/c1ccc(-c2ccc(S(=O)(=O)N3CCOCC3)cc2)o1` has a z-score of 0.164. Compound `O=C(O)CCCSCC(=O)Nc1ccccc1` has a z-score of 0.633. `Cc1ccccc1OCc1nnc(SCC(=O)N2CCc3ccccc32)n1C` showed a z-score of -0.183. `Cc1ccc(NC(=S)N/N=C/c2ccc(Cl)c([N+](=O)[O-])c2)cc1` showed a z-score of -0.0758. `CCn1c(-c2ccc(C)cc2)n[nH]c1=S` was tested, and the z-score was -0.192. `COc1cc(CCN2C(=O)c3cccc4cccc(c34)C2=O)c(S(=O)(=O)NCCCO)cc1OC` gave a z-score of 0.452. Compound `COc1ccc(/C=C2\CCn3c2nc2cc(C(=O)O)ccc2c3=O)cc1O` has a z-score of -0.197. With `CCOC(=O)N1CCN(C(=O)CN(c2cc(C(F)(F)F)ccc2Cl)S(C)(=O)=O)CC1` the z-score was 0.421. With `Cc1cc(NC(=O)CSc2nc3ccsc3c(=O)n2NC(=O)c2ccccc2)no1` the z-score was 3.32 (active). In the case of `Cc1cc(C)c(NC(=O)c2ccc(S(=O)(=O)N(C)C)cc2)c(C)n1`, the z-score is reported as -1.73. In the case of `Cc1c(Cl)cccc1NC(=S)NC1CCN(Cc2ccccc2)CC1`, the z-score is reported as -0.67. With `O=c1c2c(nc3c(-c4cccc(Br)c4)c[nH]n13)CCCC2` the z-score was 6.35 (active). In the case of `Cc1ccccc1NC(=O)CNc1ccc(Cl)c(C(F)(F)F)c1`, the z-score is reported as -0.365. For `Cc1ccc(NC(=S)NNC(=O)c2ccccc2OC(F)F)cc1`, the z-score was 0.966. `S=C(NCCc1ccccc1)Nc1ccc(Cl)cc1Cl` gave a z-score of 1.43. Compound `O=C(O)CCC(=O)Nc1ccc(N2CCCCC2)c(C(=O)O)c1` has a z-score of 0.0405. For `Cc1ccc(C(=O)O)cc1S(=O)(=O)N1CCCC1`, the z-score was 2.05. Compound `CC(=O)Oc1ccc(-c2cccc(C(=O)O)c2)cc1` has a z-score of -0.607. `Clc1cccc2c1Sc1ccccc1CC2N1CCNCC1` (centres undefined) was tested, and the z-score was 0.386. With `O=C1CC(C(=O)Nc2ccccc2)C2(CCCC2)O1` (centres undefined) the z-score was -0.154. With `COc1ccc2cc(C(=O)Nc3ccccc3)sc(=O)c2c1OC` the z-score was 4.25 (active). `O=C(/C=C/c1ccccc1)N1CCC(c2ccccc2)C1` (centres undefined) gave a z-score of -0.0939. In the case of `Cc1nn(-c2ccccc2)c(C)c1/C=N/NC(=O)CSc1nnc(-c2ccccc2)n1-c1ccc(Cl)cc1`, the z-score is reported as 0.0544. Compound `C/C(=N\NC(=O)Nc1ccccc1)c1ccccc1` has a z-score of -0.157. Work on `CC1Oc2ccccc2N(CC(=O)NCC2CCCO2)C1=O` (centres undefined) yielded a z-score of -0.413. `CCCCC(=O)Nc1ccc(C(=O)Nc2nnc(COC)s2)cc1` showed a z-score of -0.311. `COc1ccc2nc(/N=C/c3c(C)[nH]n(-c4ccc(C)cc4)c3=O)sc2c1` was tested, and the z-score was 9.39 (active). With `C/C(=N\NC(=O)c1ccco1)c1cc2ccccc2o1` the z-score was 0.664. With `Cc1c(C(=O)Nc2ccccc2[N+](=O)[O-])csc1-c1ccccc1` the z-score was -0.152. For `Cc1ccc(C)c(OCC(O)CN2C(C)CCCC2C)c1` (centres undefined), the z-score was 3.05 (active). In the case of `CCCCOc1ccc(CONS(=O)(=O)c2ccc(NC(C)=O)cc2)cc1Cl`, the z-score is reported as -0.176. For `COC(=O)c1ccc(NS(=O)(=O)c2ccc(SC)cc2)cc1`, the z-score was 5.24 (active). Compound `Cc1ccc2c(c1)c(=O)c(Br)c(C)n2Cc1ccccc1` has a z-score of -0.0481. Work on `O=C(Nc1nc2ccc(F)cc2s1)C1CCCO1` (centres undefined) yielded a z-score of 0.535. Compound `CCn1c(=O)c(C(=O)NCCc2ccccc2)c(O)c2ccccc21` has a z-score of 0.613. `CN(C(=O)Nc1ccc(S(=O)(=O)N(C)C)cc1)C1CCCCC1` was tested, and the z-score was -0.0267. Compound `O=C(c1cccc(C(=O)N2CCN(c3ncccn3)CC2)c1)N1CCN(c2ncccn2)CC1` has a z-score of 0.184. `CC(C)c1cc(C(F)(F)F)n2nc(C(=O)Nc3ccc4c(c3)OCO4)cc2n1` was tested, and the z-score was 4.57 (active). For `O=C(CCC1COc2ccccc2O1)Nc1ccc(Cl)cn1` (centres undefined), the z-score was -0.27. In the case of `CC(C)c1ccc(C(=O)N2CCCN(C(=O)c3ccc(C(C)C)cc3)CC2)cc1`, the z-score is reported as -0.119. Work on `Cc1ccc(-c2n[nH]c(=S)n2/N=C/c2ccc(C)o2)cc1` yielded a z-score of -1.27. `COc1cccc(N=Cc2c(O)n(-c3cccc(C)n3)c(=O)c3ccccc23)c1` was tested, and the z-score was -0.226. In the case of `Cc1nc2cc(C(=O)OCC(=O)Nc3cccc(Cl)c3)ccc2n1-c1ccccc1`, the z-score is reported as 2.18. With `O=C(NCc1ccc(F)cc1)C1CCN(C(=O)NCc2ccccc2)CC1` the z-score was 0.336. `C=CCn1cc(/C=N/NC(=O)COc2cccc3cccnc23)c2ccccc21` showed a z-score of -0.515. `OC1(c2ccc3ccccc3c2)CCN(Cc2ccccc2)C1` (centres undefined) showed a z-score of 2. `CCn1nnnc1SCC(=O)N(C1CCCCC1)C1CCCCC1` was tested, and the z-score was -0.262. For `N#CCC(=O)N/N=C1\CCCCC1C1CCCCC1` (centres undefined), the z-score was 0.419. In the case of `COc1ccccc1OCC(=O)NNC(=S)NC(=O)c1ccco1`, the z-score is reported as 0.0517. Work on `COC(=O)[C@H](C)NC(=O)Nc1cc(OC)ccc1OC` yielded a z-score of -0.238. With `Cc1nc2ccc(NS(=O)(=O)c3ccc4c(c3)OCCO4)cc2s1` the z-score was 3.48 (active). Compound `Cc1ccsc1/C=N/n1c(C2CCCCC2)n[nH]c1=S` has a z-score of 0.383. With `CCN(CC)c1ccc(C(=O)NC(=S)N2CCN(Cc3ccc4c(c3)OCO4)CC2)cc1` the z-score was 10 (active). `O=C(CCSc1ccc(Cl)cc1)N1CCOCC1` showed a z-score of -0.207. For `CCSc1nnc(NC(=O)c2cccc3ccccc23)s1`, the z-score was -0.316. `Cc1ccn2c(C(=O)N/N=C/c3ccc(CNC(=O)C(=O)Nc4ccc(C)c(C)c4)o3)c(C)nc2c1` was tested, and the z-score was 0.623. In the case of `CCCc1cc(=O)[nH]c(SCC(=O)N2N=C(c3ccc(Cl)cc3)CC2c2ccco2)n1` (centres undefined), the z-score is reported as -0.126. Compound `CC1CCN(C(=O)C2CCN(S(=O)(=O)c3cccnc3)CC2)CC1` has a z-score of 2.03. `CCC(=O)NC(=S)NNC(=O)c1ccc(OC)cc1` showed a z-score of -0.0696.

— PubChem BioAssay AID488969 (Vanderbilt High Throughput Screening Facility, 2010)
